Assay results published in publication PMC7862700, “An all-to-all approach to the identification of sequence-specific readers for epigenetic DNA modifications on cytosine”.

Key:
Assay in all cases: DAPPL (digital affinity profiling via proximity ligation, sequencing); 10 mM Tris-HCl pH 7.5, 50 mM NaCl, 1 mM DTT, 4% glycerol, room temperature, 30 min; GST-TFs on glutathione beads, 16-mer random dsDNA library, 0.1% formaldehyde crosslink after washing; high values mean tight binding
FEV = target: T1, FEV (Homo sapiens, UniProt Q99581 1-238); conditions: protein: recombinant; tags: N-terminal GST; dsDNA, one strand shown
T1 sequence: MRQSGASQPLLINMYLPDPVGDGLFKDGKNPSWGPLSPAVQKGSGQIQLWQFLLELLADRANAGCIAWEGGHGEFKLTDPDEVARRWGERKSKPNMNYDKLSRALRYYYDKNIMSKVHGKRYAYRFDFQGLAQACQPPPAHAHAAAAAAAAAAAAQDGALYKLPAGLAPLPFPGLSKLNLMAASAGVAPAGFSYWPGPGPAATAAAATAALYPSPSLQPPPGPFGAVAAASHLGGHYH
Outline: (§1)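 Yeast served to express human transcription factors as GST fusions, which were then captured on glutathione beads and labelled with DNA barcodes. Pooled with a tag-only sample, they were incubated with 200 nmole of a 16-mer random double-stranded DNA library for 30 min at room temperature in Tris/NaCl/DTT/glycerol buffer, washed, crosslinked with 0.1% formaldehyde, ligated by proximity, amplified by PCR and sequenced. Dividing each hexamer's read frequency for a factor by its frequency for the tag-only sample gives the binding signal.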

ETV5 = ETV5 (Homo sapiens, UniProt P41161 1-510); conditions: protein: recombinant; tags: N-terminal GST; dsDNA, one strand shown
ETV5, sequence (P41161 whole entry): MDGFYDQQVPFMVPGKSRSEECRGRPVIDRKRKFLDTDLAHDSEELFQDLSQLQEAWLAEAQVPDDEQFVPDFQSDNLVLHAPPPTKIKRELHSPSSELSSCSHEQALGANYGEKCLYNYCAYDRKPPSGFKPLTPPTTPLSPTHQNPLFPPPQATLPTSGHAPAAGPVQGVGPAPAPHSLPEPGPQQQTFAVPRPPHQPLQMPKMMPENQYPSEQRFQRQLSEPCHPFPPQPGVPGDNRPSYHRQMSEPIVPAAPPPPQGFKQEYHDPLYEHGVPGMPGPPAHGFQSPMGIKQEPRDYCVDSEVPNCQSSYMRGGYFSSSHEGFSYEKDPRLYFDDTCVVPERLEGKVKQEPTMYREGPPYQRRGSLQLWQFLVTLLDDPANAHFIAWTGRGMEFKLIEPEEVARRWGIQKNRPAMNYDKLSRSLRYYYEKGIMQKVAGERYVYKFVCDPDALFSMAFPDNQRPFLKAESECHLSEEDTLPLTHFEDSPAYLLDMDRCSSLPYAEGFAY
Outline: as §1

HSF1 = HSF1 (Homo sapiens, UniProt Q00613 1-529); conditions: protein: recombinant; tags: N-terminal GST; chain copies: 3; dsDNA, one strand shown
HSF1, sequence (Q00613 whole entry): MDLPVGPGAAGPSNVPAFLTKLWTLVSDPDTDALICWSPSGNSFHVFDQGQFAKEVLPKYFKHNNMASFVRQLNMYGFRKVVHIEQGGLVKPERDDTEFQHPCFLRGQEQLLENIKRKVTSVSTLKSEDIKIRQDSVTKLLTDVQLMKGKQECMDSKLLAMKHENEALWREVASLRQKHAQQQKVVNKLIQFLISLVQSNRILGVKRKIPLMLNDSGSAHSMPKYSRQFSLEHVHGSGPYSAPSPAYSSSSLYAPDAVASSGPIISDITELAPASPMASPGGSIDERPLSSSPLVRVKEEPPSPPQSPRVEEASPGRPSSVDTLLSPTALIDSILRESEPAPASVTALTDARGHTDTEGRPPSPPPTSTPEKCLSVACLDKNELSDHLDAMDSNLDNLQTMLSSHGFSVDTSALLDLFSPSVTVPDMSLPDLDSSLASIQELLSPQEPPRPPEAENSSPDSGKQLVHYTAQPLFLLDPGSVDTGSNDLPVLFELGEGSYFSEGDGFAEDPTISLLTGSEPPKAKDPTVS
Outline: as §1

SPIC = target: T2, SPIC (Homo sapiens, UniProt Q8N5J4 1-248); conditions: protein: recombinant; tags: N-terminal GST; dsDNA, one strand shown
T2 sequence: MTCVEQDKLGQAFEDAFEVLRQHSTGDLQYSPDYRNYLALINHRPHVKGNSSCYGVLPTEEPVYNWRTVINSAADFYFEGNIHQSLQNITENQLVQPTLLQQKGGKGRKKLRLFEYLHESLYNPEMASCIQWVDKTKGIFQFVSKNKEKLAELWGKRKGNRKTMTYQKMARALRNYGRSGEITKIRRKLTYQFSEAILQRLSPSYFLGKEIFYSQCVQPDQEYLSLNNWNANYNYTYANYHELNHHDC
Outline: as §1

ELF4 = ELF4 (Homo sapiens, UniProt Q99607 1-663); conditions: protein: recombinant; tags: N-terminal GST; dsDNA, one strand shown
ELF4, sequence (Q99607 whole entry): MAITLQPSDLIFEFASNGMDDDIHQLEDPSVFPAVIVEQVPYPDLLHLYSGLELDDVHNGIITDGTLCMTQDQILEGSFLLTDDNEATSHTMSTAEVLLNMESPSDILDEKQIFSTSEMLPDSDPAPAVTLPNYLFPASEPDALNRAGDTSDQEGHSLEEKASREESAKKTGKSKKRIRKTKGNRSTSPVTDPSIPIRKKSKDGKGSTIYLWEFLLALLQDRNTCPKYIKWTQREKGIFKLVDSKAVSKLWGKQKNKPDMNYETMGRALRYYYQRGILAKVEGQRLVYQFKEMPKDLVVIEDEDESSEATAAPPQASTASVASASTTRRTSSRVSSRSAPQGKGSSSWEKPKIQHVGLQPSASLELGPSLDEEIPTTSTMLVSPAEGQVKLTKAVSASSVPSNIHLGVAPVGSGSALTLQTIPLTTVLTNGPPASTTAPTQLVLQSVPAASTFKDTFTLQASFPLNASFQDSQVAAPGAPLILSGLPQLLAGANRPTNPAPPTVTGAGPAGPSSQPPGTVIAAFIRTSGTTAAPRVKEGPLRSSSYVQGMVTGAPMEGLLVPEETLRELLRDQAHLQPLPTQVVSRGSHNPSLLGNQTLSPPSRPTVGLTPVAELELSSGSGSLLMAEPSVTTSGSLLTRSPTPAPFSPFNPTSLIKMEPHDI
Outline: as §1

ELK4 = target: T3, ELK4 (Homo sapiens, UniProt P28324-2 1-405); conditions: protein: recombinant; tags: N-terminal GST; dsDNA, one strand shown
T3 sequence: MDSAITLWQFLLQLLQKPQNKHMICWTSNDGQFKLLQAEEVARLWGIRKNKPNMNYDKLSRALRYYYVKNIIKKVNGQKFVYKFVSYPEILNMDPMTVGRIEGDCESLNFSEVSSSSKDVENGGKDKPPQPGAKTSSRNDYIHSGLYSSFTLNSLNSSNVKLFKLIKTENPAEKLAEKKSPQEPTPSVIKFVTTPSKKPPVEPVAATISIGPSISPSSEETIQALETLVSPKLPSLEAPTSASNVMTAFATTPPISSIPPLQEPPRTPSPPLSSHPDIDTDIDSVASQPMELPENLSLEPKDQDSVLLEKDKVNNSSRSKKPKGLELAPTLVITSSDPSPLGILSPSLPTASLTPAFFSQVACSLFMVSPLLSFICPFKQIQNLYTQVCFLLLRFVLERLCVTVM
Outline: as §1

ETV2 = target: T4, ETV2 (Homo sapiens, UniProt O00321 1-342); conditions: protein: recombinant; tags: N-terminal GST; dsDNA, one strand shown
T4 sequence: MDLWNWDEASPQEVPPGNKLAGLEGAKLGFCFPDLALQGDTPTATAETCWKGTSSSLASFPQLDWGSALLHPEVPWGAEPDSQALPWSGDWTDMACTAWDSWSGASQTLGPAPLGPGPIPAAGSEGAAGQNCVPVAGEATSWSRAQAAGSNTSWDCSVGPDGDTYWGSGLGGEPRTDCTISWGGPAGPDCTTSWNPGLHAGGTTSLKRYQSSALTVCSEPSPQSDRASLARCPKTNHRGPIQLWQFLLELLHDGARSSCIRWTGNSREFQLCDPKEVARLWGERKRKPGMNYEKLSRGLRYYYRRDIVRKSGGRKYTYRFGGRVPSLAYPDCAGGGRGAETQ
Outline: as §1

ELF3 = target: T5, ELF3 (Homo sapiens, UniProt P78545 1-371); conditions: protein: recombinant; tags: N-terminal GST; dsDNA, one strand shown
T5 sequence: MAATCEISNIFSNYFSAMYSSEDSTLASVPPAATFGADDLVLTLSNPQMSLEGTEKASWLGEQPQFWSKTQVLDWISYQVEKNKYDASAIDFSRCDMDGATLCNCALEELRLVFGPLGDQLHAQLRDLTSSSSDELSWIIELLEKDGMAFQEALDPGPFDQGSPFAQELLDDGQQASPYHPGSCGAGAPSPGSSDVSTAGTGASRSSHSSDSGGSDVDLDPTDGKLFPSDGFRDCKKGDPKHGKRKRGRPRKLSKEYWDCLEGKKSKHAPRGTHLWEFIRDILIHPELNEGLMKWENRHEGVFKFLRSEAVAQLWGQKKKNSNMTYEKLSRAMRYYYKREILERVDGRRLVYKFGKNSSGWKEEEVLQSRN
Outline: as §1

CRX = CRX (Homo sapiens, UniProt O43186 1-299); conditions: protein: recombinant; tags: N-terminal GST; dsDNA, one strand shown
CRX, sequence (O43186 whole entry): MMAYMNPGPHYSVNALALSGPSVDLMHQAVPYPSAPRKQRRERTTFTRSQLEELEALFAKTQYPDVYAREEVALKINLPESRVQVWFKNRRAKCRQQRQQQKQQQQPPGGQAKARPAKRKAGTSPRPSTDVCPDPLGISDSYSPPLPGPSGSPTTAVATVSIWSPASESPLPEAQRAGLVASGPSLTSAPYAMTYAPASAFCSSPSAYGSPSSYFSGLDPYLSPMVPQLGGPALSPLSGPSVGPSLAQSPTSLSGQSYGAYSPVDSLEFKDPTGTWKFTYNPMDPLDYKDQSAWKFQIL
Outline: as §1

ETV1 = ETV1 (Homo sapiens, UniProt P50549 1-477); conditions: protein: recombinant; tags: N-terminal GST; dsDNA, one strand shown
ETV1, sequence (P50549 whole entry): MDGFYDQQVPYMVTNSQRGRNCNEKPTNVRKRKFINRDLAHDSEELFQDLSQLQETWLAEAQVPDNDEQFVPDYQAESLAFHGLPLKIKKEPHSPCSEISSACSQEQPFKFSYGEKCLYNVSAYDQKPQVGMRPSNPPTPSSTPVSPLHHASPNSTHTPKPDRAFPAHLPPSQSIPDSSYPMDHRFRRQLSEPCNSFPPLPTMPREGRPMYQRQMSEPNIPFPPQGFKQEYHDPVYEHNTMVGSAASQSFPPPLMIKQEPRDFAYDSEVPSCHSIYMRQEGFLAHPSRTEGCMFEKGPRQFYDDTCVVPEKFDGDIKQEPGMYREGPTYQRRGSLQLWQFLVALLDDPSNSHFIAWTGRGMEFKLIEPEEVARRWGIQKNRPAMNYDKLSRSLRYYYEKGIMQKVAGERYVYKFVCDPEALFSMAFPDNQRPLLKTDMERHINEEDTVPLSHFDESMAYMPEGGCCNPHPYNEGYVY
Outline: as §1

Sequence	binding signal (FEV)	binding signal (ETV5)	binding signal (HSF1)	binding signal (SPIC)	binding signal (ELF4)	binding signal (ELK4)	binding signal (ETV2)	binding signal (ELF3)	binding signal (CRX)	binding signal (ETV1)
CTCGCA	1.32 fold enrichment (6-mer frequency, TF over GST control)	1.19 fold enrichment (6-mer frequency, TF over GST control)	1.61 fold enrichment (6-mer frequency, TF over GST control)	1.43 fold enrichment (6-mer frequency, TF over GST control)	1.26 fold enrichment (6-mer frequency, TF over GST control)	1.29 fold enrichment (6-mer frequency, TF over GST control)	1.34 fold enrichment (6-mer frequency, TF over GST control)	1.26 fold enrichment (6-mer frequency, TF over GST control)	1.2 fold enrichment (6-mer frequency, TF over GST control)	1.26 fold enrichment (6-mer frequency, TF over GST control)
ATGGAT	1.04 fold enrichment (6-mer frequency, TF over GST control)	1.07 fold enrichment (6-mer frequency, TF over GST control)	1.26 fold enrichment (6-mer frequency, TF over GST control)	1.21 fold enrichment (6-mer frequency, TF over GST control)	1.11 fold enrichment (6-mer frequency, TF over GST control)	1.14 fold enrichment (6-mer frequency, TF over GST control)	1.06 fold enrichment (6-mer frequency, TF over GST control)	1.09 fold enrichment (6-mer frequency, TF over GST control)	1.6 fold enrichment (6-mer frequency, TF over GST control)	1.06 fold enrichment (6-mer frequency, TF over GST control)
CATTCT	1.29 fold enrichment (6-mer frequency, TF over GST control)	1.28 fold enrichment (6-mer frequency, TF over GST control)	2.56 fold enrichment (6-mer frequency, TF over GST control)	1.31 fold enrichment (6-mer frequency, TF over GST control)	1.37 fold enrichment (6-mer frequency, TF over GST control)	1.36 fold enrichment (6-mer frequency, TF over GST control)	1.36 fold enrichment (6-mer frequency, TF over GST control)	1.22 fold enrichment (6-mer frequency, TF over GST control)	1.63 fold enrichment (6-mer frequency, TF over GST control)	1.31 fold enrichment (6-mer frequency, TF over GST control)
TTGTCT	1.24 fold enrichment (6-mer frequency, TF over GST control)	1.29 fold enrichment (6-mer frequency, TF over GST control)	1.14 fold enrichment (6-mer frequency, TF over GST control)	1.3 fold enrichment (6-mer frequency, TF over GST control)	1.18 fold enrichment (6-mer frequency, TF over GST control)	1.22 fold enrichment (6-mer frequency, TF over GST control)	1.27 fold enrichment (6-mer frequency, TF over GST control)	1.34 fold enrichment (6-mer frequency, TF over GST control)	1.15 fold enrichment (6-mer frequency, TF over GST control)	1.2 fold enrichment (6-mer frequency, TF over GST control)
ATGAAT	1.07 fold enrichment (6-mer frequency, TF over GST control)	1.1 fold enrichment (6-mer frequency, TF over GST control)	1.19 fold enrichment (6-mer frequency, TF over GST control)	1.31 fold enrichment (6-mer frequency, TF over GST control)	1.14 fold enrichment (6-mer frequency, TF over GST control)	1.13 fold enrichment (6-mer frequency, TF over GST control)	1.04 fold enrichment (6-mer frequency, TF over GST control)	1.08 fold enrichment (6-mer frequency, TF over GST control)	1.2 fold enrichment (6-mer frequency, TF over GST control)	1.16 fold enrichment (6-mer frequency, TF over GST control)
TGGCTC	1.39 fold enrichment (6-mer frequency, TF over GST control)	1.3 fold enrichment (6-mer frequency, TF over GST control)	1.36 fold enrichment (6-mer frequency, TF over GST control)	1.46 fold enrichment (6-mer frequency, TF over GST control)	1.35 fold enrichment (6-mer frequency, TF over GST control)	1.5 fold enrichment (6-mer frequency, TF over GST control)	1.61 fold enrichment (6-mer frequency, TF over GST control)	1.44 fold enrichment (6-mer frequency, TF over GST control)	1.3 fold enrichment (6-mer frequency, TF over GST control)	1.42 fold enrichment (6-mer frequency, TF over GST control)
GGCTCA	1.22 fold enrichment (6-mer frequency, TF over GST control)	1.22 fold enrichment (6-mer frequency, TF over GST control)	1.27 fold enrichment (6-mer frequency, TF over GST control)	1.28 fold enrichment (6-mer frequency, TF over GST control)	1.3 fold enrichment (6-mer frequency, TF over GST control)	1.15 fold enrichment (6-mer frequency, TF over GST control)	1.13 fold enrichment (6-mer frequency, TF over GST control)	1.28 fold enrichment (6-mer frequency, TF over GST control)	1.53 fold enrichment (6-mer frequency, TF over GST control)	1.18 fold enrichment (6-mer frequency, TF over GST control)
